Screening data deposited in PubChem BioAssay by The Scripps Research Institute Molecular Screening Center.
FBW7 act: human FBW7 E3 ligase activation, primary screen; Q969H0; AlphaScreen FBW7–phospho-cyclin E peptide binding, activator screen; normalized activity (activation), % at 26.1 µM; 650,000 tested, 0.13% active; AID 1259310; in the data active = normalized activity above about 1.9%;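 also: purified mutant Fbw7 with reduced substrate affinity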
Target sequence (Q969H0 whole entry, looked up): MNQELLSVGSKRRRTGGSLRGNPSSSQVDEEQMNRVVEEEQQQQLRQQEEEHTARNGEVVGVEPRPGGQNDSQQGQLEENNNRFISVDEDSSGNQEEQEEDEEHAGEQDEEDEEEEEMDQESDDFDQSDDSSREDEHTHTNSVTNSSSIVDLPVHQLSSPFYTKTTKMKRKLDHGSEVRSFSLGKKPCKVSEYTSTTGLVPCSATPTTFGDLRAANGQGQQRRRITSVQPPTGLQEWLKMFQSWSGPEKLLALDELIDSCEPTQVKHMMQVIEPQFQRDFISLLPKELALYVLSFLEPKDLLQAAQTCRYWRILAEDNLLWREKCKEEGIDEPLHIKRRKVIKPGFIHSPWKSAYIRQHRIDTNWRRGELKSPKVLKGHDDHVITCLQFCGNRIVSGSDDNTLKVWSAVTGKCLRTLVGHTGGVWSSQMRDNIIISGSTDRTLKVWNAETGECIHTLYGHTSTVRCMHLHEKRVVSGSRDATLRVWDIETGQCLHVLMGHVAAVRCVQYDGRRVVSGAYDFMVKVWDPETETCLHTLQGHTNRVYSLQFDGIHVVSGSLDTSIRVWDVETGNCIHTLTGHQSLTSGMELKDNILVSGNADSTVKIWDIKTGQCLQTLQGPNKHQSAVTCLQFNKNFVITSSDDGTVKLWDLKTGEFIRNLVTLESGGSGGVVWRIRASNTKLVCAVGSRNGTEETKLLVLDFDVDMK
MITF inh: human MITF inhibition, primary screen; AlphaScreen MITF homodimerization, bead proximity signal; 650,000 tested, 0.91% active; O75030; inhibition, % at 2.6 µM; in the data active = inhibition above about 50%;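 also: 0% = vehicle wells with protein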
GPR151 ag: human GPR151 activation. Q8TDV0. PathHunter beta-arrestin GPR151 cells, luminescence. activation, % at 11.2 µM. 650,000 tested, 1% active; in the data active = activation above about 4.9%;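 also: 0% = median of compound wells and 100% = cells with positive control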
TEAD-YAP block: TEAD-YAP interaction inhibition | HEK-TIYL cells, TEAD-Gal4/YAP UAS-luciferase luminescence | inhibition, % at 9.12 µM | 640,000 tested, 1.4% active | AID 1259422; in the data active = inhibition above about 32%;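 also: 0% = median of test compound wells and 100% = reference inhibitor wells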
Active calls of the source: *; · = no result given. In the library only some 3.4% were active in any assay of this set; here they are far more common.

SMILES | FBW7 act | MITF inh | GPR151 ag | TEAD-YAP block
O=C1CCCN1CCn1cnc2c(Nc3ccc(N4CCOCC4)cc3)nc(N3CCN(c4ccccn4)CC3)nc21 | -0.2 | 6.0 | 0.5 | 14.0
OCCNc1nc(Nc2ccncn2)nc2c1ncn2-c1ccsc1 | 0.0 | -2.8 | 0.9 | 36.0*
COc1ccc(-n2nc3nc[nH]c(=O)c3n2)cc1 | -0.1 | 5.6 | -5.2 | 45.6*
CCN(CC)C(=O)C1CCCN(c2nc(Nc3ccc(NC(C)=O)cc3)nc(N(CC)CC)n2)C1 (configuration not stated) | -0.1 | 2.4 | -1.6 | 4.8
CCCC(=O)NC(c1ccccc1)c1ccc2cccnc2c1O (configuration not stated) | -1.9 | 50.1 | -0.6 | 84.6*
O=C(NCCOc1ccc(-c2ccc(F)cc2)nn1)c1ccc(I)cc1 | -0.1 | 0.7 | 1.1 | -6.9
CO[C@H](C(=O)[C@@H](O)[C@@H](C)O)[C@@H]1Cc2cc3cc(O[C@H]4C[C@@H](O[C@H]5C[C@@H](O)[C@H](O)[C@@H](C)O5)[C@H](O)[C@@H](C)O4)c(C)c(O)c3c(O)c2C(=O)[C@H]1O[C@H]1C[C@@H](O[C@H]2C[C@@H](O[C@H]3C[C@](C)(O)[C@H](O)[C@@H](C)O3)[C@@H](O)[C@@H](C)O2)[C@H](O)[C@@H](C)O1 | -0.3 | 35.6 | -2.2 | 92.2*
CCOC(=O)C1=C(C)N=c2s/c(=C\c3ccc(OCc4cccc5ccccc45)c(OC)c3)c(=O)n2C1c1ccccc1 (configuration not stated) | 0.0 | -0.3 | 0.7 | 10.1
CCCCOc1ccc(C(=O)Nc2ccc3c4c(cccc24)CC3)cc1 | 0.0 | 9.9 | 1.9 | 3.8
c1cnc(Nc2nc(NCc3nc4ccccc4[nH]3)c3ncn(-c4ccsc4)c3n2)nc1 | 50.1* | -18.4 | -1.0 | 69.3*
Cc1c(NC(=O)Cc2ccc(Cl)cc2)c(=O)n(-c2ccccc2)n1C | 0.0 | -22.6 | 0.3 | 16.5
Cc1ccc2c(c1)C1(NN=C(c3ccccc3O)S1)C(=O)N2 (configuration not stated) | 0.0 | 2.7 | -0.3 | 53.8*
COc1cccc2cc(C(=O)Oc3ccc([N+](=O)[O-])cc3)c(=O)oc12 | -0.1 | -6.2 | 1.2 | 1.9
Cn1nnc(-c2ccc(Nc3nccc(-c4cc(C#N)cc(N5CCCC(O)C5)c4)n3)cc2)n1 (configuration not stated) | 0.0 | -0.4 | 1.0 | 63.4*
Cn1c(SCC(N)=O)nc2cccnc21 | -0.2 | -1.3 | -0.6 | 1.9
Oc1ccc(/C=N/Nc2nc3ccccc3[nH]2)c(O)c1 | -0.5 | 65.3* | -0.7 | 16.4
COc1ccc(C)cc1NC(=O)CSc1nc2cc3c(cc2cc1C#N)OCCO3 | 0.2 | 5.4 | -0.3 | 67.0*
Cc1ccc(CNc2c(-c3ccccc3)c(=O)c2=O)cc1 | 0.0 | -0.9 | -0.8 | -7.9
CCOc1ccc2c(c1)-c1c(ssc1=S)C(C)(C)N2C(=O)C(F)(F)F | -1.2 | 10.6 | 0.2 | 0.6
CC(Nc1c(-c2ccccc2)c(=O)c1=O)c1ccccc1 (configuration not stated) | -0.2 | -0.1 | -2.0 | 39.6*
CNC(=O)c1ccccc1Nc1cc(Nc2ncccc2C)ncc1C(F)(F)F | 0.0 | 35.8 | -2.5 | 39.9*
COc1cccc(/C=N/NC(=O)c2cc(-c3cccn3C)n[nH]2)c1O | -0.9 | 18.2 | 0.4 | 38.2*
COc1cc(C)ccc1S(=O)(=O)Oc1cccc2ccc(C)nc12 | 0.1 | 10.9 | 1.3 | 37.2*
Cc1cc(C)n(CCNC2CCN(c3cccc(NC(=O)C4CC4)c3)CC2)n1 | -0.1 | -3.7 | -1.1 | -13.4
CCOc1ccccc1NC(=O)/C=C/c1ccc(OC)cc1 | -0.1 | 0.2 | -1.1 | 10.1
SMILES | FBW7 act | MITF inh | GPR151 ag | TEAD-YAP block
COc1cc(Nc2nc(NC3CCC(O)CC3)nc3c2ncn3-c2ccsc2)cc(OC)c1OC (configuration not stated) | -0.1 | 15.3 | 0.2 | 68.3*
COc1ccc(-c2nc(N)n(C(=O)c3ccccc3OC)n2)cc1 | -0.1 | 8.6 | 1.4 | 40.0*
CS(=O)(=O)Nc1ccc(-c2ccnc(Nc3ccc(N4CCOC4=O)cc3)n2)cc1 | 0.4 | 10.0 | -1.2 | 11.8
Cc1cc(C)cc(NC(=O)Nc2nnc(N3CCCCC3)s2)c1 | 0.0 | -1.4 | 3.2 | 0.4
CCOc1ccc(C(=O)Nc2ccc(N3CCN(C(C)=O)CC3)cc2)cc1 | 0.4 | 11.5 | -0.6 | -8.8
COc1ccc(OCc2n(CC(=O)OC3CC(C)CCC3C(C)C)c3ccccc3[n+]2C)cc1 (configuration not stated) | -0.1 | 7.8 | 0.7 | 41.1*
Cc1ccc(C(=O)Oc2cc(N)n(S(=O)(=O)c3ccc(Br)cc3)n2)cc1 | 0.1 | 1.3 | 0.2 | 11.1
C/C(=N\NC(=O)c1nc2nc(C)cc(C)n2n1)c1ccc(Br)cc1 | -0.1 | 10.0 | -0.1 | 2.3
CSc1ccc(Cl)c(C(=O)Nc2ccc(Br)cn2)c1 | -0.1 | -6.4 | 1.2 | 35.2*
Cc1cc(C)nc(N/N=C/c2ccc([N+](=O)[O-])cc2O)n1 | -0.1 | 20.6 | 1.2 | 8.4
O=C(NN1C(=O)C2C3c4ccccc4C(c4ccccc43)C2C1=O)c1cccc(Cl)c1 (configuration not stated) | 0.1 | -10.1 | 1.0 | -1.1
CCOC(=O)N1CCN(C(=O)CSc2nnc(-c3c[nH]c4ccccc34)n2CC)CC1 | 0.0 | -13.1 | -1.9 | 35.8*
CCOC(=O)N1CCc2c(sc(NC(=O)CCc3ccccc3)c2C#N)C1 | -0.1 | -4.5 | 0.4 | 54.3*
O=C(NCCc1ccc(O)cc1)c1ccnc(Nc2ccc3ncccc3c2)c1 | 0.2 | 1.8 | 2.0 | -25.1
COc1ccc(C(=O)Nc2cc(C(N)=O)ccc2OC)cc1 | -0.3 | -8.8 | 0.2 | 1.0
CC(C)n1cnc2c(Nc3ccc(F)cc3)ncnc21 | -0.1 | 17.6 | -5.9 | 54.3*
Cc1cccc(NC(=O)COc2ccc(Cl)cc2Cl)c1 | -0.1 | -4.5 | -0.9 | -23.9
Cc1ccc2nc(-c3ccc([N+](=O)[O-])cc3)cn2c1 | -0.2 | -4.0 | -2.5 | -33.9
COc1cccc(-c2cnc3ccc(NCC4CC4)nn23)c1 | -0.5 | -11.2 | 0.3 | 47.4*
O=C(NC1CC1)c1ccc2cncc(-c3ccccc3)c2n1 | -0.2 | 4.8 | 4.5 | 50.6*
COC(=O)Nc1ccc(S(=O)(=O)N2c3ccccc3CCC2C)cc1 (configuration not stated) | 0.1 | -8.1 | 1.4 | 52.6*
O=C(Nc1cnc2ccccc2c1)c1ccc(Cl)cc1Cl | 0.1 | 9.5 | -4.3 | 66.1*
CCC(Sc1nc2cc3c(cc2c(=O)n1CCCCCC(=O)NCc1ccc2c(c1)OCO2)OCO3)C(=O)NCc1ccco1 (configuration not stated) | 0.2 | -0.4 | -0.4 | -0.1
COc1ccc(OC)c(NC(=O)c2sc3ncn(Cc4cccc(F)c4)c(=O)c3c2C)c1 | 0.0 | 12.9 | -0.5 | 2.6
Nc1nc(Nc2ccncn2)nc2c1ncn2-c1ccsc1 | 15.6* | 12.3 | 0.0 | 38.3*
O=C1CCCC2=C1C(c1cccs1)N(C(=O)c1ccccc1)c1ccccc1N2 (configuration not stated) | -0.1 | 2.5 | -0.5 | 3.5
Nc1cccc(-c2cccc(C(=O)NCCCN3CCCC3=O)c2)c1 | -0.1 | 0.1 | 0.2 | 41.4*
O=C(O)c1cccc(NC(=S)N/N=C/c2cc([N+](=O)[O-])ccc2O)c1 | 0.0 | -1.1 | 0.1 | 40.4*
